Where a name gives a salt, the structure may show the parent alone.
Tests used:
Conditions in all cases: compound concentration in added solution (µM; 5 µl added to 20 µl cells): 10; 18 h
[1] = test system: A431; experiment: LBPA endosome anti-LBPA integrated intensity (sum per cell), Z-score; higher = more LBPA staining
Summary of the method: (§1)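 The data are Z-scores, normalised in AcuityXpress, of integrated LBPA or filipin intensity in each cell, either whole-cell or restricted to LBPA endosomes. HeLa MZ or A431 cells, 3,500 per well in 20 µl, were seeded onto 5 µl of 10 µM compound solution in duplicate 384-well plates and incubated 18 h. Fixed cells were stained and imaged, with intensities extracted by MetaXpress segmentation.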

[2] = test system: HeLa MZ; experiment: as above
Summary of the method: as §1

[3] = test system: A431; experiment: whole-cell filipin (free cholesterol) integrated intensity, Z-score; higher = more cholesterol staining
Summary of the method: as §1

[4] = test system: HeLa MZ; experiment: as above
Summary of the method: as §1

[5] = test system: A431; experiment: filipin (cholesterol) integrated intensity within LBPA endosomes, Z-score; higher = more cholesterol in LBPA endosomes
Summary of the method: as §1

[6] = test system: HeLa MZ; experiment: as above
Summary of the method: as §1

Row | SMILES | LBPA endosome anti-LBPA integrated intensity (z-score) [1] | LBPA endosome anti-LBPA integrated intensity (z-score) [2] | whole-cell filipin (z-score) [3] | whole-cell filipin (z-score) [4] | filipin (z-score) [5] | filipin (z-score) [6]
1 | O=C1CC[C@@]2(O)[C@H]3Cc4ccc(O)c5c4[C@@]2(CCN3CC2CC2)[C@H]1O5 [Naltrexone hydrochloride dihydrate] | -0.577 | -0.427 | -0.831 | -1 | -0.48 | -0.466
2 | CN1[C@@H]2CC[C@H]1C[C@@H](OC1c3ccccc3CCc3ccccc31)C2 [Deptropine citrate] | 3.21 | 1.46 | 1.8 | -0.333 | 2.68 | 1.23
3 | COc1cc2c(cc1OC)C(C)NCC2 (configuration not stated) | -0.47 | 0.672 | -0.808 | -0.327 | -0.528 | -0.121
4 | C[C@]12CCC(=O)C=C1CC[C@@H]1[C@@H]2C(=O)C[C@]2(C)C(=O)CC[C@@H]12 [Adrenosterone] | 0.667 | 1.59 | 1.61 | 2.01 | 1 | 0.731
5 | O=c1c2ccccc2[se]n1-c1ccccc1 [Ebselen] | -0.435 | -0.608 | -0.31 | -0.0059 | -0.372 | -0.243
6 | CC(O)(CS(=O)(=O)c1ccc(F)cc1)C(=O)Nc1ccc(C#N)c(C(F)(F)F)c1 (configuration not stated) [Bicalutamide] | -0.376 | -0.104 | -0.0253 | 0.26 | -0.405 | -0.188
7 | CC(C)(C)NCC(O)c1ccccc1Cl (configuration not stated) [Tulobuterol] | -0.101 | 1.38 | 0.203 | 0.36 | -0.334 | -0.0322
8 | CCCC(C)(COC(N)=O)COC(=O)NC(C)C (configuration not stated) [Carisoprodol] | -0.659 | -0.835 | -0.863 | -0.798 | -0.607 | -0.604
9 | C[N+]1([O-])[C@@H]2C[C@@H](OC(=O)[C@H](CO)c3ccccc3)C[C@H]1[C@@H]1O[C@@H]12 (some centres not stated) [Scopolamin-N-oxide hydrobromide] | -0.692 | -1.8 | -1.01 | -0.711 | -0.67 | -0.618
10 | C=C1C[C@@H]2[C@H](CC[C@]3(C)C(=O)CC[C@@H]23)[C@@]2(C)C=CC(=O)C=C12 [Exemestane] | -0.59 | 0.401 | -0.0622 | -0.2 | -0.537 | -0.552
11 | NC(=O)C[S+]([O-])C(c1ccccc1)c1ccccc1 (configuration not stated) [Modafinil] | -0.574 | -0.833 | -0.743 | -0.382 | -0.532 | -0.453
12 | CNCC(O)c1ccc(O)cc1 (racemic) [(+,-)-Synephrine] | -0.271 | -0.444 | 0.673 | -0.00115 | -0.481 | -0.576
13 | CCN(C(C)=O)c1cccc(-c2ccnc3c(C#N)cnn23)c1 [Zaleplon] | -0.486 | -0.0487 | -0.573 | -0.909 | -0.493 | -0.507
14 | CC(C)N(CCC(C(N)=O)(c1ccccc1)c1ccccn1)C(C)C (configuration not stated) [Disopyramide] | -0.423 | 0.142 | -0.822 | -0.537 | -0.461 | -0.294
15 | CC(CCc1ccccc1)NC(C)C(O)c1ccc(O)cc1 (configuration not stated) [Nylidrin] | 0.233 | 1.33 | 0.218 | -0.109 | -0.121 | 0.184
16 | CN[C@@H]1[C@@H](O)[C@@H](O[C@@H]2[C@@H](O)[C@H](O[C@H]3O[C@H](CN)CC[C@H]3N)[C@@H](N)C[C@H]2N)OC[C@]1(C)O.CN[C@@H]1[C@@H](O)[C@@H](O[C@@H]2[C@@H](O)[C@H](O[C@H]3O[C@H]([C@@H](C)N)CC[C@H]3N)[C@@H](N)C[C@H]2N)OC[C@]1(C)O.CN[C@@H]1[C@@H](O)[C@@H](O[C@@H]2[C@@H](O)[C@H](O[C@H]3O[C@H]([C@@H](C)NC)CC[C@H]3N)[C@@H](N)C[C@H]2N)OC[C@]1(C)O [Gentamicine sulfate] | -0.58 | -1.17 | -1.14 | -0.98 | -0.535 | -0.682
17 | CC[N+]1(C)CCCC(OC(=O)C(O)(c2ccccc2)c2ccccc2)C1 (configuration not stated) [Pipenzolate bromide] | -0.28 | 0.585 | -0.135 | 0.198 | -0.297 | -0.211
18 | C[C@]12CC[C@@H](O)C[C@@H]1CC[C@@H]1[C@@H]2CC[C@]2(C)C(=O)CC[C@@H]12 [Androsterone] | -0.387 | -0.552 | -0.613 | -0.395 | -0.241 | -0.291
19 | NCCCNCCSP(=O)(O)O [Amifostine] | -0.621 | -1 | -0.901 | -0.742 | -0.572 | -0.603
20 | O=P1(N(CCCl)CCCl)NCCCO1 (configuration not stated) [Cyclophosphamide] | -0.0725 | 1.02 | 0.399 | 0.209 | -0.311 | 0.352
21 | C[C@]12CC[C@H]3[C@@H](CCC4=CC(=O)CC[C@@H]43)[C@@H]1CC[C@@H]2O [Nandrolone] | -0.352 | 0.296 | -0.14 | -0.437 | -0.296 | -0.508
22 | CCOC(=O)c1cncn1[C@H](C)c1ccccc1 [Etomidate] | -0.611 | -1.14 | -0.618 | -0.784 | -0.487 | -0.672
23 | Cc1cccc(C)c1NC1=NCCCS1 [Xylazine] | -0.493 | 0.606 | -0.691 | -0.725 | -0.524 | -0.0906
24 | CN1[C@@H]2CC[C@H]1C[C@@H](OC(=O)C(CO)c1ccccc1)C2 (some centres not stated) [Atropine sulfate monohydrate] | -0.568 | -0.87 | -0.533 | -0.945 | -0.5 | -0.345

Row | SMILES | LBPA endosome anti-LBPA integrated intensity (z-score) [1] | LBPA endosome anti-LBPA integrated intensity (z-score) [2] | whole-cell filipin (z-score) [3] | whole-cell filipin (z-score) [4] | filipin (z-score) [5] | filipin (z-score) [6]
25 | CN(C)C(=O)Oc1cccc([N+](C)(C)C)c1 [Neostigmine bromide] | -0.478 | -0.496 | -0.63 | -0.608 | -0.499 | -0.715
26 | CCN(CC)C(C)C(=O)c1ccccc1 (configuration not stated) [Amfepramone hydrochloride] | -0.552 | 0.252 | -0.82 | -0.758 | -0.654 | -0.615
27 | CN1C[C@H](C(=O)N[C@]2(C)O[C@@]3(O)[C@@H]4CCCN4C(=O)[C@H](Cc4ccccc4)N3C2=O)C[C@@H]2c3cccc4[nH]cc(c34)C[C@H]21 [Dihydroergotamine tartrate] | 2.74 | 2.55 | 1.06 | 0.225 | 1.48 | 1.1
28 | O=[N+]([O-])O[C@H]1CO[C@H]2[C@@H]1OC[C@H]2O[N+](=O)[O-] [Isosorbide dinitrate] | -0.547 | -1 | -0.426 | -0.655 | -0.496 | -0.471
29 | COc1ccc2c(c1)[C@]13CCCC[C@@H]1[C@H](C2)N(C)CC3 [Dextromethorphan hydrobromide monohydrate] | -0.375 | 0.494 | -0.0383 | 0.286 | -0.149 | 0.237
30 | C[C@H](N)[C@H](O)c1ccc(O)c(O)c1 [Levonordefrin] | -0.29 | -0.019 | 0.247 | 0.753 | -0.427 | -0.337
31 | C[C@]12C[C@H]3S[C@H]3C[C@@H]1CC[C@@H]1[C@@H]2CC[C@]2(C)[C@@H](O)CC[C@@H]12 [Epitiostanol] | -0.387 | 0.565 | 0.372 | 0.761 | -0.364 | -0.401
32 | CN1C(=O)CCS(=O)(=O)C1c1ccc(Cl)cc1 (configuration not stated) [Chlormezanone] | -0.579 | -0.715 | -0.534 | 0.0972 | -0.511 | -0.314
33 | CCC(C)C1O[C@]2(C=C[C@@H]1C)C[C@@H]1CC(C/C=C(\C)[C@@H](OC3C[C@H](OC)[C@@H](OC4C[C@H](OC)[C@@H](O)[C@H](C)O4)[C@H](C)O3)[C@@H](C)/C=C/C=C3\COC4[C@H](O)C(C)=CC(C(=O)O1)[C@]34O)O2 (some centres not stated) [Avermectin B1a] | -0.178 | 0.136 | -0.0649 | 0.727 | -0.285 | -0.0937
34 | CC(C)C[C@H]1C(=O)N2CCC[C@H]2[C@]2(O)O[C@](NC(=O)[C@@H]3C=C4c5cccc6[nH]c(Br)c(c56)C[C@H]4N(C)C3)(C(C)C)C(=O)N12 [Bromocryptine mesylate] | 0.99 | 2.32 | 1.54 | 0.742 | 0.487 | 0.695
35 | CC(Cc1ccc(O)cc1)NCC(O)c1cc(O)cc(O)c1 (configuration not stated) [Fenoterol hydrobromide] | -0.386 | 0.00712 | -0.429 | -0.631 | -0.574 | -0.584
36 | O=C([O-])c1ccccc1-c1c2cc(Br)c(=O)cc-2oc2[c]([Hg+])c([O-])c(Br)cc12.[Na+].[Na+].[OH-] [Merbromin] | -0.53 | -1.95 | -0.246 | -0.654 | -0.525 | -0.65
37 | O=c1[nH]c2ccccc2n1C1CCN(CCCC(c2ccc(F)cc2)c2ccc(F)cc2)CC1 [Pimozide] | 0.798 | 0.814 | 0.271 | -0.393 | 0.65 | 0.34
38 | CC[C@@H](CO)NC(=O)[C@@H]1C=C2c3cccc4[nH]cc(c34)C[C@H]2N(C)C1 [Methylergometrine maleate] | -0.539 | -1.25 | -0.649 | -0.308 | -0.495 | -0.637
39 | C=C1CC[C@@]2(O)[C@H]3Cc4ccc(O)c5c4[C@@]2(CCN3CC2CC2)[C@H]1O5 [Nalmefene hydrochloride] | -0.278 | 0.776 | -0.193 | -0.0735 | -0.304 | 0.0741
40 | O=C(CCCN1CCC2(CC1)C(=O)NCN2c1ccccc1)c1ccc(F)cc1 [Spiperone] | 1.39 | 1.71 | 1.66 | 1.7 | 1.87 | 2.13
41 | C[N+]1(C)CCCC(OC(=O)C(O)(c2ccccc2)c2ccccc2)C1 (configuration not stated) [Mepenzolate bromide] | -0.582 | -0.861 | -0.409 | -0.0861 | -0.481 | -0.374
42 | C(#CCN1CCCC1)CN1CCCC1 [Tremorine dihydrochloride] | -0.282 | 0.485 | -0.922 | -0.198 | -0.368 | 0.452
43 | CC(C)c1c(CN(C)C(C)Cc2ccccc2)n(C)n(-c2ccccc2)c1=O (configuration not stated) [Famprofazone] | -0.355 | -0.241 | -0.228 | -0.336 | -0.4 | -0.445
44 | CC(C)(N)Cc1ccccc1 [Phentermine hydrochloride] | -0.333 | 0.854 | 0.392 | 0.563 | -0.29 | -0.0575
45 | CC(=O)[C@H]1CC[C@H]2[C@@H]3CC[C@H]4C[C@H](O)CC[C@]4(C)[C@H]3C(=O)C[C@]12C [Alfaxalone] | 1.82 | 1.23 | 0.358 | -0.273 | 0.378 | -0.0632
46 | C=C(C)[C@@H]1[C@H]2OC(=O)[C@@H]1[C@]1(O)C[C@H]3O[C@]34C(=O)O[C@H]2[C@]14C [Picrotoxinin] | -0.582 | -0.88 | -0.718 | -0.469 | -0.448 | -0.32
47 | C[C@]12COC(=O)C[C@@H]1CC[C@@H]1[C@@H]2CC[C@@]2(C)[C@H]1CC[C@]2(C)O [Oxandrolone] | -0.386 | -0.00131 | -0.15 | -0.159 | -0.429 | -0.517

Source: the supplement of paper PMC6607015
